From PubChem BioAssay AID504452 (The Scripps Research Institute Molecular Screening Center, 2011)
Calls of active or inactive are those of the source. Rule as the data show it: active = activation above about 85%; inactive = the rest.

Biological target: Peroxisome proliferator-activated receptor gamma (Homo sapiens) (UniProt P37231)
Test: PPARg partial agonist activation, primary screen, cell-based, luciferase reporter, luminescence (AID 504452);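 also: Cos-1 cells carrying PPARgamma and a response element luciferase reporter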
Settings: at 5 µM, stronger effect = higher value; activation (% of full agonist control): measured here: relative to full agonist control

Sequence of Peroxisome proliferator-activated receptor gamma (Homo sapiens) (P37231 whole entry, looked up): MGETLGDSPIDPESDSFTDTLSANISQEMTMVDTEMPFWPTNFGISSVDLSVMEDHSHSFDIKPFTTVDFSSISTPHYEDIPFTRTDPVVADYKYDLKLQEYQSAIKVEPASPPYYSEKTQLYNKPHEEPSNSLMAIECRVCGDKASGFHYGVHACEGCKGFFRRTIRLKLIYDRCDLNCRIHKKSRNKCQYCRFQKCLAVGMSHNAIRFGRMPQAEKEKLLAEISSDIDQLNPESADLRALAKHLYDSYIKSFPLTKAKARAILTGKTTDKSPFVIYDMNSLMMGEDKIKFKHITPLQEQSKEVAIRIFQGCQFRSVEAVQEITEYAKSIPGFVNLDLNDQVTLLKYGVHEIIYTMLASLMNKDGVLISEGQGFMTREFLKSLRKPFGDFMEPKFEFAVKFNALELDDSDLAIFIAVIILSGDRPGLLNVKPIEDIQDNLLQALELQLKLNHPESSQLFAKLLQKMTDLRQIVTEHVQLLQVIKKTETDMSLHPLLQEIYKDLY

Compound | activation (% of full agonist control) [%] | activation (% of partial agonist control)
COc1ccc2c(c1)c(=O)c(C(=O)c1ccc(F)cc1)cn2CC(=O)Nc1ccc(F)cc1 | 48.8 | 108% (active)
O=C(COc1ccc([N+](=O)[O-])cc1)Nc1cccc(C(=O)Nc2ccccc2C(=O)O)c1 | 27.7 | 61.3% (inactive)
CCOc1ccc(CN2CCN(Cc3cccc4nonc34)CC2CCO)cc1 (centres undefined) | 44.9 | 99.4% (active)
O=C(CN(c1ccc(F)cc1)S(=O)(=O)c1ccccc1)NC1CC2CCC1C2 (centres undefined) | 24.2 | 53.5% (inactive)
COc1cc(C(CC(=O)Nc2cccc(C)n2)N2Cc3ccccc3C2=O)cc(OC)c1OC (centres undefined) | 29.1 | 64.3% (inactive)
CCOc1cccc(/C(O)=C2/C(=O)C(=O)N(Cc3ccco3)C2c2ccncc2)c1 (centres undefined) | 41.1 | 91% (active)
COc1ccc(C2C(C(=O)N3CCC(C(N)=O)CC3)CC(=O)N2c2ccc(OC)cc2)cc1 (centres undefined) | 25.5 | 56.5% (inactive)
COc1ccc(-n2c3c(cc(C(=O)NNc4ccccc4C)c2=O)C(=O)CC(C)(C)C3)cc1 | 32.7 | 72.5% (inactive)
COc1ccc2c(c1)c(CCN1C(=O)c3ccccc3C1=O)cn2C(=O)c1ccco1 | 27.3 | 60.4% (inactive)
O=C(Nc1ccccc1F)C(=O)c1cn(CC(=O)N2CCCCC2)c2ccccc12 | 34.4 | 76.1% (inactive)
CC(C(=O)N1CCN(c2ccccc2)CC1)N1C(=O)C2CC=CCC2C1=O (centres undefined) | 32.1 | 71.1% (inactive)
O=C(COc1coc(CN2CCc3ccccc3C2)cc1=O)Nc1ccc(F)cc1F | 44.3 | 98.2% (active)
O=c1c([N+](=O)[O-])c(NCCN2CCCCCC2)c2ccccc2n1-c1ccccc1 | 15.8 | 34.9% (inactive)
Cc1ccc(C)c(/C(O)=C2/C(=O)C(=O)N(CCN3CCOCC3)C2c2ccc(C)o2)c1 (centres undefined) | 9.22 | 20.4% (inactive)
O=C(CC1C(=O)Nc2ccccc2N1CC(=O)N1CCCC1)Nc1ccc(Br)cc1 (centres undefined) | 37 | 81.9% (inactive)
COc1cc(C2/C(=C(/O)c3ccc(F)cc3)C(=O)C(=O)N2CCCC(=O)O)ccc1O (centres undefined) | 37 | 82% (inactive)
O=C(NCCc1c[nH]c2ccccc12)N[C@@H](Cc1ccccc1)C(=O)O | 33.3 | 73.7% (inactive)
COc1ccc(C2CC(=O)N3CN(c4ccccc4F)CSC3=C2C#N)cc1OC (centres undefined) | 29.2 | 64.7% (inactive)
COc1cc(/C=C(\NC(=O)c2ccccc2)C(=O)NC(C(=O)O)c2ccccc2)cc(OC)c1OC (centres undefined) | 39.8 | 88% (active)
O=C(CC(C(=O)N1CCc2ccccc21)n1ccnc1)NCc1ccccc1 (centres undefined) | 14.1 | 31.2% (inactive)
COc1ccc2c(c1)c(=O)c(C(=O)c1ccc(C)cc1)cn2CC(=O)Nc1ccc(F)cc1 | 45 | 99.5% (active)
CCOc1cccc(/C(O)=C2/C(=O)C(=O)N(CCN3CCOCC3)C2c2ccncc2)c1 (centres undefined) | 41.3 | 91.4% (active)
O=C1C(=O)N(CCCn2ccnc2)C(c2ccc(Cl)cc2)/C1=C(\O)c1ccc2c(c1)OCCO2 (centres undefined) | 41.5 | 91.9% (active)
O=[N+]([O-])c1cc(S(=O)(=O)Nc2cccc(C(F)(F)F)c2)ccc1-n1nnc2ccccc21 | 34.2 | 75.8% (inactive)

Compound | activation (% of full agonist control) [%] | activation (% of partial agonist control)
CC1Cc2cc(/C(O)=C3/C(=O)C(=O)N(CCN4CCOCC4)C3c3ccc(N(C)C)cc3)ccc2O1 (centres undefined) | 29.1 | 64.3% (inactive)
Nc1ccccc1SC1CC(=O)N(c2ccc3c(c2)OCO3)C1=O (centres undefined) | 34.5 | 76.4% (inactive)
CCN(CC)S(=O)(=O)c1ccc(N2CCOCC2)c(NC(=O)C(C)Oc2ccc(F)cc2)c1 (centres undefined) | 29.3 | 64.8% (inactive)
Cc1cccc(Cn2cc3c(=O)n(Cc4cccc(F)c4)nc-3c3ccccc32)c1 | 38 | 84.2% (inactive)
Cc1c(-n2cc(C(=O)c3cc(F)ccc3O)cc(C#N)c2=O)c(=O)n(-c2ccccc2)n1C | 43.7 | 96.7% (active)
O=C1CC(N2CCN(Cc3ccc4c(c3)OCO4)CC2)C(=O)N1Cc1ccc(N2CCCC2=O)cc1 (centres undefined) | 41.4 | 91.6% (active)
CCOc1cccc(C2C(C(=O)c3ccco3)=C(O)C(=O)N2c2nnc(C)s2)c1 (centres undefined) | 31.8 | 70.4% (inactive)
O=C(NCC(c1ccco1)N1CCc2ccccc2C1)c1cccc(F)c1 (centres undefined) | 33.4 | 74% (inactive)
Cc1ccc2nc(N3C(=O)C(O)=C(C(=O)c4ccc(C)o4)C3c3ccc(O)cc3)sc2c1 (centres undefined) | 37 | 81.9% (inactive)
Cc1[nH][nH]c(=O)c1C(c1c(C)[nH][nH]c1=O)c1cn(Cc2ccc(Cl)c(Cl)c2)c2ccccc12 | 35.5 | 78.5% (inactive)
CC(=O)N/C(=C\c1ccc2c(c1)OCO2)C(=O)NC(C(=O)O)c1ccccc1 (centres undefined) | 27.7 | 61.4% (inactive)
O=C(NC(Cc1c[nH]c2ccccc12)C(=O)O)/C(=C/c1ccc(F)cc1)NC(=O)c1ccccc1 (centres undefined) | 32.2 | 71.2% (inactive)
Cc1cccc(NC(=O)CN2C(=O)N/C(=C/c3ccc(-c4cccc(C(=O)O)c4C)o3)C2=O)c1 | 34.1 | 75.5% (inactive)
O=C(CN1C(=O)/C(=C/c2ccccc2F)Sc2ccccc21)NCC1CCCO1 (centres undefined) | 35 | 77.5% (inactive)
CN1CCN(S(=O)(=O)c2ccc(Sc3nc4ccccc4[nH]3)c3nsnc23)CC1 | 43.8 | 96.9% (active)
COc1ccc(N2C(=O)C(=O)/C(=C(/O)c3ccc(C)cc3)C2c2cccnc2)cc1 (centres undefined) | 28.8 | 63.8% (inactive)
O=C(COc1coc(CN2CCc3ccccc3C2)cc1=O)Nc1cccc(Cl)c1 | 29.2 | 64.6% (inactive)
O=C1C(=O)N(Cc2ccccc2)C(c2cccc(O)c2)/C1=C(\O)c1ccc2c(c1)OCCO2 (centres undefined) | 25.6 | 56.7% (inactive)
Cc1ccc(OCC(=O)Nc2ccc(N3CCN(C(=O)c4ccco4)CC3)cc2)cc1 | 31.4 | 69.5% (inactive)
CCOc1ccc2nc(N3C(=O)C(O)=C(C(=O)c4ccco4)C3c3ccco3)sc2c1 (centres undefined) | 38.5 | 85.2% (active)
Cc1ccc2[nH]c(=O)c(CN(Cc3cccs3)Cc3nnnn3CC3CCCO3)cc2c1 (centres undefined) | 44.1 | 97.6% (active)
CCC(=O)c1ccc(OCC(=O)OC(C)C(=O)Nc2c(C)n(C)n(-c3ccccc3)c2=O)cc1 (centres undefined) | 40.4 | 89.5% (active)
COc1ccccc1N1C(=O)C2C(c3ccc(F)cc3)NN(C(=O)c3ccc(C)cc3)C2C1=O (centres undefined) | 30.1 | 66.5% (inactive)
CCc1ccc(N2CC(C(=O)OCC(=O)Nc3ccc(C(C)=O)cc3)CC2=O)cc1 (centres undefined) | 31 | 68.6% (inactive)

Compound | activation (% of full agonist control) [%] | activation (% of partial agonist control)
Nc1ccc(-n2c(N)c(C(=O)NCc3ccc4c(c3)OCO4)c3nc4ccccc4nc32)cc1 | 26.3 | 58.3% (inactive)
COc1ccc(CN(C)C(=O)[C@H](Cc2ccccc2)NC(=O)c2ccco2)c(OC)c1 | 32.8 | 72.7% (inactive)
Cc1nc2ncccn2c1-c1csc(Nc2cccc(C(=O)O)c2)n1 | 33.5 | 74.2% (inactive)
COc1ccccc1NC(=O)C(=O)c1cn(CC(=O)N2CCOCC2)c2ccccc12 | 42.3 | 93.5% (active)
C=CCSc1nnc(N2C(=O)C(O)=C(C(=O)c3ccco3)C2c2ccc(F)cc2)s1 (centres undefined) | 30.5 | 67.6% (inactive)
Cc1cc(N2C(=O)C(O)=C(C(=O)c3cccs3)C2c2cccc(Br)c2)no1 (centres undefined) | 45.7 | 101% (active)
O=c1c2cn(Cc3ccc(F)cc3)c3ccc(F)cc3c-2nn1Cc1ccc(F)cc1 | 48.9 | 108% (active)
Cc1ccc2nc(N3C(=O)C(O)=C(C(=O)c4ccco4)C3c3cccc(O)c3)sc2c1 (centres undefined) | 46.7 | 103% (active)
O=C(CNC(=O)c1nc[nH]c1C(=O)N1CCc2ccccc2C1)OCc1ccccc1 | 40.3 | 89.3% (active)
O=C(CCn1c(=O)c2sccc2n(CC(=O)OCc2ccccc2)c1=O)NCc1ccccc1 | 31.1 | 68.8% (inactive)
O=S(=O)(NCC(c1ccco1)N1CCc2ccccc2C1)c1ccc(F)cc1 (centres undefined) | 29.9 | 66.1% (inactive)
O=C(NC(Cc1ccccc1)C(=O)O)/C(=C/c1cccc([N+](=O)[O-])c1)NC(=O)c1ccco1 (centres undefined) | 41.5 | 91.8% (active)
COc1ccc(-c2cc(C(=O)NC(C)c3ccccn3)c3ccccc3n2)cc1OC (centres undefined) | 40.7 | 90.2% (active)
CC(Oc1ccc(F)cc1)C(=O)Nc1cc(S(=O)(=O)N2CCOCC2)ccc1N1CCCCC1 (centres undefined) | 33.8 | 74.8% (inactive)
COc1ccc(C=NNS(=O)(=O)c2ccc(F)cc2)cc1COc1cc(F)ccc1[N+](=O)[O-] | 42.9 | 95% (active)
O=C(NC(Cc1ccccc1)C(=O)N1CCN(c2ccccc2O)CC1)c1ccccc1 (centres undefined) | 40.7 | 90.2% (active)
Cc1cc(N2C(=O)C(O)=C(C(=O)c3ccco3)C2c2cccc(Oc3ccccc3)c2)no1 (centres undefined) | 32.2 | 71.3% (inactive)
CCC(=O)Nc1nonc1-c1nc2ccccc2n1Cc1cccc2ccccc12 | 25.1 | 55.5% (inactive)
COc1ccc(C)c2sc(N(CCCN(C)C)C(=O)CS(=O)(=O)c3ccc(F)cc3)nc12 | 31.2 | 69.1% (inactive)
COc1ccccc1N1C(=O)C2C(C(=O)c3ccccc3)=NN(c3ccc(C)cc3)C2C1=O (centres undefined) | 47.8 | 106% (active)
CC(Oc1ccc(F)cc1)C(=O)Nc1cc(S(=O)(=O)N2CCOCC2)ccc1N1CCCC1 (centres undefined) | 33.9 | 75.1% (inactive)
CSCc1c(C(=O)Nc2ccc(N3CCOCC3)cc2)oc2ccccc12 | 33.5 | 74.2% (inactive)
O=C(Nc1cc(Cl)ccc1O)c1cc2n(n1)C(C(F)(F)F)CC(c1ccc3c(c1)OCO3)N2 (centres undefined) | 35 | 77.5% (inactive)
Cc1ccc(O)c(C(=O)c2cc(C#N)c(=O)n(C(C)c3ccccc3)c2)c1 (centres undefined) | 33.3 | 73.7% (inactive)
